# Laboratory results published in PubChem BioAssay (NCATS).
# “And” between values parts separate entries of the source, which are not always exact repeats. Equal entries are not always repeated. Inconclusive results are not listed. Values without a mark were called inactive. The source made the active and inactive calls. The call rests on the fitted dose curve; in most records, active means well fitted curve in the direction sought with a large enough effect; inconclusive means small, poorly fitted or top-dose-only effect, or another doubt; inactive means no such curve, though single readings can be large; an effect the other way counts as inactive or inconclusive.
# Key:
# [1] = Viability qHTS for spleen associated tyrosine kinase inhibitor (SYKi) drug resistant MV4-11 cells (AID 1963824); further: nearly all actives have a fitted effect of over 35% in size
# Outline: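 CellTiter-Glo luminescence, read 10 min after reagent addition, reports viability after a 72 hr compound exposure. Cells are an MV4-11 line made resistant to SYK inhibition, seeded at 500 per well onto compound-containing plates.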
# [2] = Quantitative highthroughput screen to assess conditional lethalithy of NOMO1 cells grown in RPMI1640 with untreated serum (RPMI+s) (AID 1963876); further: nearly all actives have a fitted effect of over 35% in size;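 on Viability: 100% = DMSO wells and 0% = empty wells without cells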
# Outline: (§1)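 Each medium arm—HPLM with 10% dialyzed FBS, or RPMI1640 with 5 mM glucose and 10% untreated or dialyzed FBS—was screened against an 11-point, 3-fold compound titration for 48 h at 37 °C, with CellTiter-Glo luminescence as endpoint.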
# [3] = Quantitative highthroughput screen to assess conditional lethalithy of NOMO1 cells grown in RPMI1640 with dialyzed fetal bovine serum (RPMI+ds) (AID 1963877); further: nearly all actives have a fitted effect of over 30% in size;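 on Viability: series mostly up to about 46 µM; 100% = DMSO control wells and 0% = empty wells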
# Outline: as §1
# [4] = Quantitative highthroughput screen to assess conditional lethalithy of NOMO1 cells grown in Human Plasma-Like Medium with dialyzed fetal bovine serum (HPLM+ds) (AID 1963878); further: nearly all actives have a fitted effect of over 35% in size;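 on Viability: 100% = DMSO wells and 0% = empty wells on each plate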
# Outline: as §1
# [5] = Quantitative highthroughput screen to assess conditional lethalithy of P12 Ichikawa cells grown in Human Plasma-Like Medium with dialyzed fetal bovine serum (HPLM+ds) (AID 1963879); details: Potency: viability; further: nearly all actives have a fitted effect of over 35% in size; on Viability: series mostly up to about 46 µM
# Outline: as §1
# [6] = Quantitative highthroughput screen to assess conditional lethalithy of P12 Ichikawa cells grown in RPMI1640 with dialyzed fetal bovine serum (RPMI+ds) (AID 1963880); details: Potency: P12-Ichikawa viability; further: nearly all actives have a fitted effect of over 35% in size;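 on Viability: 100% = DMSO wells and 0% = empty wells on each plate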
# Outline: as §1
# [7] = Quantitative highthroughput screen to assess conditional lethalithy of P12 Ichikawa cells grown in RPMI1640 with untreated serum (RPMI+s) (AID 1963881); details: Potency: viability; further: nearly all actives have a fitted effect of over 35% in size;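 on Viability: series mostly up to about 46 µM; 100% = DMSO wells and 0% = empty wells without cells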
# Outline: as §1
# [8] = Quantitative highthroughput screen to assess conditional lethalithy of SEM cells grown in Human Plasma-Like Medium with dialyzed fetal bovine serum (HPLM+ds) (AID 1963882); further: nearly all actives have a fitted effect of over 35% in size; on Viability: series mostly up to about 46 µM
# Outline: as §1
# [9] = Quantitative highthroughput screen to assess conditional lethalithy of SEM cells grown in RPMI1640 with unreated serum (RPMI+s) (AID 1963883); further: nearly all actives have a fitted effect of over 35% in size;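 on Viability: 100% = DMSO wells and 0% = empty wells without cells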
# Outline: as §1
# [10] = Quantitative highthroughput screen to assess conditional lethalithy of SEM cells grown in RPMI1640 with dialyzed fetal bovine serum (RPMI+ds) (AID 1963884); further: nearly all actives have a fitted effect of over 35% in size;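 on Viability: series mostly up to about 46 µM; 100% = DMSO control wells and 0% = empty wells without cells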
# Outline: as §1
# [11] = Cellular viability qHTS for adrenocortical cancer (ACC) cell line SW-13 (AID 1963989); details: SW-13 ACC cells viability, CellTiter-Glo, 48 h; activity (max response): active compounds read low; further: nearly all actives have a fitted effect of over 65% in size;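 on activity (max response): cells grown in serum-free medium with ITS supplement; on the % scale 0 is the no-effect control and ±100 the full control effect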
# Outline: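 SW-13 cells in ITS-supplemented serum-free DMEM were plated overnight, then exposed for 48 h at 37C to compound titrations (up to 46 uM final). Viability was read by CellTiter-Glo luminescence; four-parameter logistic fits gave IC50 and efficacy.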
# [12] = Cellular viability qHTS for adrenocortical cancer (ACC) cell line NCI-H295R (AID 1963990); further: nearly all actives have a fitted effect of over 60% in size
# Outline: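 Luminescent ATP read-out (CellTiter-Glo, 20 min RT) after 48 h drug exposure of NCI-H295R cells; a titration up to 46 uM final. Data normalized to doxorubicin (100% inhibition) and DMSO (0%); 4-parameter fit gives IC50, max response.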
# Potency means the concentration at half of the fitted maximal effect.
compound,measurement,setting,value
C/C=C1\[C@H](O[C@@H]2O[C@H](CO)[C@@H](O)[C@H](O)[C@H]2O)OC=C(C(=O)OC)[C@H]1CC(=O)OC[C@H]1O[C@@H](OCCc2ccc(O)cc2)[C@H](O)[C@@H](O)[C@@H]1O,Potency,[1],inactive
CC(C)(C)n1nc(Cc2cccc([N+](=O)[O-])c2)c2c(N)ncnc21,Potency,[1],5.17 µM (active)
CC(C)c1ccc(-c2cc(=O)c3ccccc3o2)cc1,Potency,[1],13 µM (active)
CCCNCCOc1ccc(NC(=O)c2c[nH]c3c2C(=O)CCC3)cc1F,Potency,[1],2.91 µM (active)
CN1CCN(c2nc(C3=C(c4c[nH]c5ccccc45)C(=O)NC3=O)c3ccccc3n2)CC1,Potency,[1],461 nM (active) and 2.35 µM (active)
OC1COC(OCC2OC(OCCc3ccccc3)C(O)C(O)C2O)C(O)C1O (stereo not drawn),Potency,[1],inactive
CC[C@]1(O)C[C@H]2CN(CCC3C(=Nc4ccccc43)[C@@](C(=O)OC)(c3cc4c(cc3OC)N(C)[C@H]3[C@@](O)(C(N)=O)[C@H](O)[C@]5(CC)C=CCN6CC[C@]43[C@@H]65)C2)C1 (stereo partly drawn),Potency,[1],0.0366 µM (active)
CC(C)S(=O)(=O)NC[C@H](C)c1ccc(-c2ccc(CCNS(C)(=O)=O)cc2)cc1,Potency,[1],2.31 µM (active)
CC1CCC2(NC1)OC1CC3C4CC=C5CC(O[C@@H]6O[C@H](CO)[C@@H](O[C@@H]7O[C@@H](C)[C@H](O)[C@@H](O)[C@H]7O)[C@H](O)[C@H]6O[C@@H]6O[C@@H](C)[C@H](O)[C@@H](O)[C@H]6O)CCC5(C)C4CCC3(C)C1C2C (stereo partly drawn),Potency,[1],5.51 µM (active)
CC1(C)O[C@H]2CC(=O)OC[C@@]23C1=C(O)C(=O)[C@]1(C)C3CC[C@@]2(C)[C@H](c3ccoc3)OC(=O)[C@H]3O[C@]321 (stereo partly drawn),Potency,[1],inactive
CC1=CC(=O)[C@@]2(C(C)C)C[C@@H]12,Potency,[1],13 µM (active)
CC1=CC(=O)C2C(C)(C)CCC[C@]2(C)[C@H]1CC[C@H](C)CC(=O)O (stereo partly drawn),Potency,[1],inactive
CO[C@H]1C[C@@H]2CC[C@@H](C)[C@@](O)(O2)C(=O)C(=O)N2CCCC[C@H]2C(=O)O[C@H]([C@H](C)C[C@@H]2CC[C@@H](OC(=O)C(C)(CO)CO)[C@H](OC)C2)CC(=O)[C@H](C)/C=C(\C)[C@@H](O)[C@@H](OC)C(=O)[C@H](C)C[C@H](C)/C=C/C=C/C=C/1C,Potency,[1],10.2 µM (active)
O=Nc1c(-c2c(O)[nH]c3ccc(F)cc23)[nH]c2ccccc12,Potency,[1],0.058 µM (active)
COc1cn(-c2ccc(-n3cccn3)cc2F)nc(-c2ccnn2-c2ccccc2)c1=O,Potency,[1],inactive
CN(c1ccccc1CNc1nc(Nc2ccc3c(c2)CC(=O)N3)ncc1C(F)(F)F)S(C)(=O)=O,Potency,[1],0.326 µM (active)
COc1cc(O)cc(OC2OC(CO)C(O)C(O)C2O)c1 (stereo not drawn),Potency,[1],inactive
COc1ccc(/C=C/C(N)=O)cc1OC,Potency,[1],inactive
Nc1nc2c(ncn2[C@@H]2O[C@H](CO)[C@@H](O)[C@H]2O)c(=O)[nH]1,Potency,[1],inactive
COc1cc(N2CCC(N3CCN(C)CC3)CC2)ccc1Nc1ncc(Cl)c(-c2c[nH]c3ccccc23)n1,Potency,[1],0.0116 µM (active)
Cc1cn2cc(C(=O)N(C)CCO)cc(NC3CCOc4cccc(C)c43)c2n1 (stereo not drawn),Potency,[1],inactive
C=C1C(=O)O[C@@H]2C(OC(=O)/C(C)=C\C)/C(C)=C\C(=O)/C=C(\C)C[C@H](O)[C@@H]12 (stereo partly drawn),Potency,[1],1.01 µM (active)
C=C[C@@]1(C)CCC2=C([C@H]1OC(C)=O)[C@H](OC(C)=O)CC1[C@](C)(C(=O)OC)CC[C@H](OC(C)=O)[C@]21C (stereo partly drawn),Potency,[1],inactive
C/C(=C\C(=O)C(C)C1CCC2C3=C(CCC21C)C1(C)CCC(=O)C(C)(C)C1(O)CC3)C(C)(C)O (stereo not drawn),Potency,[1],10 µM (active)
Clc1ccc(Cn2c(Cc3ccccc3)nc3ccccc32)cc1,Potency,[1],16.4 µM (active)
CC(=O)O[C@H]1C[C@@]2(C)[C@@H](CC[C@H]3[C@@]4(C)C=CC(=O)[C@@H](C)[C@@H]4[C@H](OC(C)=O)C(=O)[C@@]32C)/C1=C(\CCC=C(C)C)C(=O)O,Potency,[1],inactive
COC(=O)C12CCC(C)C(C)C1C1=CCC3C4(C)CCC(OC(C)=O)C(C)(C)C4CCC3(C)C1(C)CC2 (stereo not drawn),Potency,[1],inactive
COc1cc2ncnc(Nc3ccc(NC(=O)c4ccccc4)cc3)c2cc1OC,Potency,[1],4.61 µM (active)
COc1ccnc(CS(=O)c2nc3cc(OC(F)F)ccc3[nH]2)c1OC (stereo not drawn),Potency,[1],inactive
CC(C)(O)C(O)C(=O)OCc1ccc(O[C@@H]2O[C@H](CO)[C@@H](O)[C@H](O)[C@H]2O)cc1 (stereo partly drawn),Potency,[1],inactive
C[C@H](NC(c1cccc(C[P+](=O)O)c1)[C@H](C)O)c1ccc(Cl)c(Cl)c1 (stereo partly drawn),Potency,[1],inactive
CO/N=C(/C(=O)N[C@@H]1C(=O)N2C(C(=O)OCOC(=O)C(C)(C)C)=C(C)CS[C@H]12)c1csc(N)n1,Potency,[1],23.7 µM (active)
NCC(CNc1nc(Nc2cccc(NC(=O)N3CCCC3)c2)ncc1I)C(=O)c1cccs1 (stereo not drawn),Potency,[1],0.231 µM (active)
COc1cc2ncnc(Nc3ccc(Oc4ccccc4)cc3)c2cc1OC,Potency,[1],0.291 µM (active)
CC1OC2OC(=O)C3(C)CC4C5(CO5)C5=CC(=O)OC(C)(C)C5=CC(=O)C4(C)C(C1=O)C23 (stereo not drawn),Potency,[1],5.02 µM (active)
COC(=O)[C@@H](NC(=O)[C@H](CC(C)C)NC(=O)N(Cc1ccccc1)C[C@@H](O)[C@H](Cc1ccccc1)NC(=O)OC(C)(C)C)C(C)C,Potency,[1],3.35 µM (active)
Cc1cc(-c2nncc3c(C(C)(C)C)c(OCc4ncnn4C)nn23)no1,Potency,[1],inactive
COc1ccc(Oc2cc(C)c(-c3csc(NC(=O)c4ccncc4)n3)c(C)c2)cc1,Potency,[1],0.092 µM (active)
COC(=O)C1(O)C(OC(C)=O)CCC2C3(CC(c4ccoc4)OC3=O)C(C)=CCC21C(=O)OC (stereo not drawn),Potency,[1],inactive
CO[C@H]1C[C@@H]2CC[C@@H](C)[C@@](O)(O2)C(=O)C(=O)N2CCCC[C@@H]2C(=O)O[C@H]([C@@H](C)C[C@@H]2CC[C@H](O)[C@H](OC)C2)CC(=O)[C@H](C)C=C(C)[C@@H](O)[C@@H](OC)C(=O)[C@H](C)C[C@H](C)C=CC=CC=C1C,Potency,[1],10.5 µM (active)
same,Potency,[2],inactive
same,Potency,[3],inactive
same,Potency,[4],inactive
Cc1ccccc1C(C(=O)NC1CCCCC1)N(C(=O)Cn1ccnc1C)c1cccc(F)c1 (stereo not drawn),Potency,[1],9.34 µM (active)
same,Potency,[2],inactive
same,Potency,[3],inactive
same,Potency,[4],inactive
same,Potency,[5],inactive
same,Potency,[6],inactive
same,Potency,[7],inactive
same,Potency,[8],inactive
same,Potency,[9],inactive
same,Potency,[10],inactive
same,activity (max response),[11],-14.8%
COc1cccc2nc(-c3cccs3)nc(NN3C(=O)C=C(C)C3=O)c12,Potency,[1],0.148 µM (active)
same,Potency,[2],1480 nM (active)
same,Potency,[3],1320 nM (active)
same,Potency,[4],469 nM (active)
same,Potency,[5],2090 nM (active)
same,Potency,[6],2960 nM (active)
same,Potency,[7],2640 nM (active)
same,Potency,[8],418 nM (active)
same,Potency,[9],935 nM (active)
same,Potency,[10],1320 nM (active)
same,Potency,[11],11200 nM (active)
same,Potency,[12],2820 nM (active)
C=C1C(=O)OC2CC(C)=C(C(C)CCCOC(C)=O)C(OC(=O)CC(C)CC)C12 (stereo not drawn),Potency,[1],2.52 µM (active)
CCCCCCCOc1cc2c(cc1/C(C)=C/c1ccc(C(=O)O)cc1)C(C)(C)CCS2(=O)=O,Potency,[1],11.6 µM (active)
